From PubChem BioAssay (Tox21)
Results filed as inconclusive are left out. Active and inactive are the calls of the source. Unless noted, calls follow the shape of the dose curve; as a rule, active = well fitted curve in the direction sought with a large enough effect in the repeat runs; inconclusive = weak or mixed curves; inactive = no such curve, though single readings can be large; an effect the other way counts as inactive or inconclusive.

Key:
[1] = target: Estrogen receptor (Homo sapiens) (UniProt P03372); assay: qHTS assay to identify small molecule agonists of the estrogen receptor alpha (ER-alpha) signaling pathway in the presence of an antagonist (AID 1259383; calls by dose curve; also: top concentration of the series differs between compounds; nearly all actives have a fitted effect of over 15% in size)
Estrogen receptor (Homo sapiens), sequence (P03372 whole entry, looked up): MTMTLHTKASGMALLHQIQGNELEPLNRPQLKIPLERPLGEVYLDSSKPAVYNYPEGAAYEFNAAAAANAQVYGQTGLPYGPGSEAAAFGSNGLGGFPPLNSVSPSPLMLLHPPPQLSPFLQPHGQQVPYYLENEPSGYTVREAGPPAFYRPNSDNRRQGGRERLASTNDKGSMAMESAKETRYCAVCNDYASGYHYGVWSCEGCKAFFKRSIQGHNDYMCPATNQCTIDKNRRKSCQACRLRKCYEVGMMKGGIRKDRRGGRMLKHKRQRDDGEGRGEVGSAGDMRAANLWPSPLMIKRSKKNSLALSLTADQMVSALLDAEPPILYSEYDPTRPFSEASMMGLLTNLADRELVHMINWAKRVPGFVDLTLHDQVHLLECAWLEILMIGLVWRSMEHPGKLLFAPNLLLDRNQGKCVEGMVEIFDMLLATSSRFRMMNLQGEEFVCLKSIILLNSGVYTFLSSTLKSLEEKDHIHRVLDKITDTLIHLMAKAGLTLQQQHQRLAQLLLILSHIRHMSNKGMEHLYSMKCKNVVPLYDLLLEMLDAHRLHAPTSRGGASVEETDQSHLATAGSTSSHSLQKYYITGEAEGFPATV
Summary of the method: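 Agonist-mode confirmation in the presence of the ER antagonist ICI-182,780 at 10.0nM final. Breast-derived VM7Luc4E2 reporter cells were exposed to compounds for 22hr, and ERE-driven luciferase was quantified by luminescence.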

[2] = qHTS assay to identify small molecule agonists or antagonists of the thyroid stimulating hormone receptor (TSHR) signaling pathway - wild type cell line counter screen (AID 1259384; calls by dose curve)
Summary of the method: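 Wild-type HEK293 cells were plated 18 h at 37 C/5% CO2, pin-dosed with compound plus Ro20-1724 medium, held 30 min at room temperature, then given cAMP-d2 and anti-cAMP-cryptate; fluorescence was read after 1 h. Fifteen concentrations, triplicate.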

[3] = target: Thyrotropin receptor (Homo sapiens) (UniProt P16473); assay: qHTS assay to identify small molecule antagonists of the thyroid stimulating hormone receptor (TSHR) signaling pathway (AID 1259385; calls by dose curve; also: nearly all actives have a fitted effect of over 20% in size)
Thyrotropin receptor (Homo sapiens), sequence (P16473 whole entry, looked up): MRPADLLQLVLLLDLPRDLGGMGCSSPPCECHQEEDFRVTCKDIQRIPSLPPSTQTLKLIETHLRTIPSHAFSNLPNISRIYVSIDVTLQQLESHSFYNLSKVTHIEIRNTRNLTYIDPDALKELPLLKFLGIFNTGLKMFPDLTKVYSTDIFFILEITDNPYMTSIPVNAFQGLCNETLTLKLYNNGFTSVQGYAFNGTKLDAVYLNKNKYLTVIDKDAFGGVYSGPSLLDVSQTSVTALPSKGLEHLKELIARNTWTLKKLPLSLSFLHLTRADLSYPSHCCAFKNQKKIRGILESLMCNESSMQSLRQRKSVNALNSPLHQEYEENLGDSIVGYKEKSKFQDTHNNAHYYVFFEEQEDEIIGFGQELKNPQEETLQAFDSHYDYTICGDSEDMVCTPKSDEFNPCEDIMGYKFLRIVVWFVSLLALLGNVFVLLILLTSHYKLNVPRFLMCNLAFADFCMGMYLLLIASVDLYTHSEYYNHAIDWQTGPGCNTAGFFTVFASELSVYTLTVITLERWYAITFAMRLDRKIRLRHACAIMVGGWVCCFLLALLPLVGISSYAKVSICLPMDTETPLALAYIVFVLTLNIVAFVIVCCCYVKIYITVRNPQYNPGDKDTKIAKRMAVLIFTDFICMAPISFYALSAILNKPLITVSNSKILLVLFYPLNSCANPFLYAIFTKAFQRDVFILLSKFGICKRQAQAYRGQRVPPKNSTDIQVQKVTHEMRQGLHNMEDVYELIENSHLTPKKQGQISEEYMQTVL
Summary of the method: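 TSHR-HEK293 cells were plated and held 18 h at 37C/5% CO2, then given compound plus Ro20-1724 and stimulated with TSH at 1.5 ng/mL final. After 30 min at room temperature, cAMP was detected with cAMP-d2/anti-cAMP-cryptate (1 h) by fluorescence.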

[4] = qHTS assay to identify small molecule agonists of the estrogen receptor alpha (ER-alpha) signaling pathway in the presence of an antagonist - cell viability counter screen (AID 1259386);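 also: series mostly up to about 92 µM; cells exposed to compounds for 22 h at 37 °C before the viability read; nearly all actives have a fitted effect of over 30% in size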
Summary of the method: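 Cytotoxicity was measured in parallel with the ERE-luciferase agonist screen, in the same wells. The cells were VM7Luc4E2, which endogenously express ER-alpha, and treatment was with compounds plus 10.0nM ICI-182,780 for 22hr.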

[5] = target: Progesterone receptor (Homo sapiens) (UniProt P06401); assay: qHTS assay to identify small molecule agonists of the progesterone receptor (PR) signaling pathway (AID 1346784; calls by dose curve; also: nearly all actives have a fitted effect of over 30% in size)
Progesterone receptor (Homo sapiens), sequence (P06401 whole entry, looked up): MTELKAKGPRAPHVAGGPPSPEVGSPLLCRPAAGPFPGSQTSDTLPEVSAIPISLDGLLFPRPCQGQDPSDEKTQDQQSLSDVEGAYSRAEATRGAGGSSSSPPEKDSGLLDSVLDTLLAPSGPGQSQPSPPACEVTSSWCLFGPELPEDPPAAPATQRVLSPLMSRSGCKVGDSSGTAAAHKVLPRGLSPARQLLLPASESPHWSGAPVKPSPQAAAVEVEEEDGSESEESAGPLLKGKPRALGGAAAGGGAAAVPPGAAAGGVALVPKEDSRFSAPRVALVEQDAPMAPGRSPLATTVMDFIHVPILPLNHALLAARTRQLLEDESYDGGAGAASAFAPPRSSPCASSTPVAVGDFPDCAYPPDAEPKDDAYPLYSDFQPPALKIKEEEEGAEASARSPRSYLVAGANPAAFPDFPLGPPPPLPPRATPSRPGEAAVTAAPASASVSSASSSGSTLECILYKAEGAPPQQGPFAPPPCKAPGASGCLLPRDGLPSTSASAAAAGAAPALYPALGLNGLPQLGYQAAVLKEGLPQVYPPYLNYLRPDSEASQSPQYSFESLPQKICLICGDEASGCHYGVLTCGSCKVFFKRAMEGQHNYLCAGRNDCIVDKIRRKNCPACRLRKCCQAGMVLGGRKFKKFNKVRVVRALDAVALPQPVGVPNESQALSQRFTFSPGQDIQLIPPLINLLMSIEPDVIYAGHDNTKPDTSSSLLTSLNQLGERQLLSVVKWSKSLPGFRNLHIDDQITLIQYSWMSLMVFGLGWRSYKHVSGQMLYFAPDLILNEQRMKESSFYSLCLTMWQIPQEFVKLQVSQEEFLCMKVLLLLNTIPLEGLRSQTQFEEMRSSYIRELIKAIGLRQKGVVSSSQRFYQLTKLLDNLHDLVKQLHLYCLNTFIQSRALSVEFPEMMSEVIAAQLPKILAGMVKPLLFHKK
Summary of the method: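 Seed PR-UAS-bla HEK 293T cells (2% charcoal-stripped FBS), incubate 6 hr at 37C; add compounds in DMSO, 16 hr at 37C; add LiveBLAzer B/G substrate, 2 hr RT; read fluorescence intensity.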

[6] = target: Progesterone receptor (Homo sapiens) (UniProt P06401); assay: qHTS assay to identify small molecule antagonists of the progesterone receptor (PR) signaling pathway (AID 1346795; active = well fitted inhibition curve with a large enough effect in the signal ratio in the repeat runs, not every such curve was filed as active; the % refers to the signal ratio)
Summary of the method: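 Screening used a GripTite HEK293T line with PR-responsive UAS-beta-lactamase. Cells were challenged with compound in the presence of 1 nM R5020 final for 16 hr at 37C; B/G FRET substrate, 2 hr room temperature, fluorescence.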

[7] = qHTS assay to identify small molecule antagonists of the progesterone receptor (PR) signaling pathway - cell viability counter screen (AID 1346798); also: series mostly up to about 92 µM; nearly all actives have a fitted effect of over 50% in size
Summary of the method: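 Measures cytotoxicity in parallel with the PR antagonist reporter read: HEK293T PR-UAS-bla cells get compound and R5020 for 16 hr, and remaining viable cells are quantified by CellTiter-Glo luminescence.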

[8] = qHTS assay to identify small molecule agonists of the progesterone receptor (PR) signaling pathway - cell viability counter screen (AID 1346799; calls by dose curve; also: nearly all actives have a fitted effect of over 45% in size)
Summary of the method: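 Using the same plates as the PR reporter screen, HEK293T PR-UAS-bla cells received compounds for 16 hr at 37C and were then lysed with CellTiter-Glo; luminescence was read 30 min later at room temperature.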

[9] = qHTS assay to identify small molecule antagonists of the TGF-beta/Smad signaling pathway - cell viability counter screen (AID 1346824); also: nearly all actives have a fitted effect of over 50% in size
Summary of the method: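 SBE-bla HEK 293T cells were plated overnight at 37 C, then given compounds in DMSO plus TGF-beta1 (added as 0.25 ng/mL solution) for 5 hr. After the bla read, CellTiter-Glo was added to the same wells and luminescence read after 30 min at room temperature.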

[10] = qHTS assay to identify small molecule agonists of the TGF-beta/Smad signaling pathway - cell viability counter screen (AID 1346829); also: top concentration of the series differs between compounds; nearly all actives have a fitted effect of over 45% in size
Summary of the method: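 CellTiter-Glo luminescence readout; SBE-bla HEK 293T cells, overnight plating, compound 5 hr at 37 C/5% CO2, then bla substrate 2 hr RT, then CellTiter-Glo 30 min RT.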

[11] = qHTS assay to identify small molecule agonists of the TGF-beta/Smad signaling pathway (AID 1346859; active = well fitted activation curve with a large enough effect in the signal ratio in the repeat runs, not every such curve was filed as active; the % refers to the signal ratio; also: series mostly up to about 77 µM)
Summary of the method: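 Beta-lactamase reporter activity downstream of Smad binding elements was measured in stably transfected HEK 293T cells; compounds were incubated for 5 hr, substrate for 2 hr at room temperature.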

[12] = target: Thyrotropin-releasing hormone receptor (Homo sapiens) (UniProt P34981); assay: qHTS assay to identify small molecule agonists of the thyrotropin-releasing hormone receptor (TRHR) signaling pathway (AID 1346891; calls by dose curve;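 also: HEK293 cells expressing TRHR with calcium dye readout; series mostly up to about 58 µM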)
Thyrotropin-releasing hormone receptor (Homo sapiens), sequence (P34981 whole entry, looked up): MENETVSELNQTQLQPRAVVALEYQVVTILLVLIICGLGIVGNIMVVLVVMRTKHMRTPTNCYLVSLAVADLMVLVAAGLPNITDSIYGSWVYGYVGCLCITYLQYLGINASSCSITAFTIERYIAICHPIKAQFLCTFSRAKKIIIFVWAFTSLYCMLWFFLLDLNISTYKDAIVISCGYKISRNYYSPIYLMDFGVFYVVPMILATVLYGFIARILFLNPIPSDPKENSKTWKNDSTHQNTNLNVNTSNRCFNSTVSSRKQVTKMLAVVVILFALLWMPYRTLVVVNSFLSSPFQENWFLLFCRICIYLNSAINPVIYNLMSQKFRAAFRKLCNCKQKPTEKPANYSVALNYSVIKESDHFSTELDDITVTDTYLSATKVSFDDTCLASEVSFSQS
Summary of the method: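 Overnight-plated (18 h, 37 °C, 5% CO2) TRHR-Hek293 cells; 2 h calcium dye at 37 °C; compound in DMSO; 3-min kinetic fluorescence read.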

[13] = Human pregnane X receptor (PXR) small molecule agonists, qHTS cell viability counter screen (AID 1346977); also: nearly all actives have a fitted effect of over 50% in size
Summary of the method: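 After a 5hr pre-incubation, PXR-Luc HepG2 cells received compounds plus positive control in DMSO and were kept 24hr at 37C. Cell viability was quantified by fluorescence from CellTiter-Fluor added for the final hour.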

[14] = Caspase-3/7 induction in HepG2 cells by small molecules, qHTS assay (AID 1346978); also: nearly all actives have a fitted effect of over 15% in size
Summary of the method: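 Wild-type HepG2 cells (2,000/well) were settled 5 h at 37 C, 5% CO2, then exposed to compounds in DMSO for 17 h. Caspase-3/7 activity was read by luminescence 30 min after adding Caspase-Glo 3/7 reagent at room temperature.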

[15] = Caspase-3/7 induction in CHO-K1 cells by small molecules, qHTS cell viability counter screen (AID 1346979); also: nearly all actives have a fitted effect of over 35% in size
Summary of the method: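 Multiplexed with Caspase-Glo 3/7 in CHO-K1 cells, this counter screen added CellTiter-Fluor after 16hr of compound exposure and recorded fluorescence 1hr later.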

[16] = Caspase-3/7 induction in CHO-K1 cells by small molecules, qHTS assay (AID 1346980); also: nearly all actives have a fitted effect of over 15% in size
Summary of the method: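 Wild-type cells were seeded at 1,500 per well and settled 5 hr at 37 C, 5% CO2, then exposed to DMSO-dissolved compounds for 17 hr. Caspase-Glo 3/7 reagent was added, and luminescence was read after 30min at room temperature.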

[17] = Caspase-3/7 induction in HepG2 cells by small molecules, qHTS cell viability counter screen (AID 1346981); also: series mostly up to about 92 µM; nearly all actives have a fitted effect of over 30% in size
Summary of the method: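 Cell viability is measured as a cytotoxicity counter screen alongside the Caspase-Glo 3/7 readout in identical wells. Wild-type HepG2 cells are treated with test compounds for 16 hr at 37 C before CellTiter-Fluor addition and a 1-hr incubation.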

[18] = target: Thyrotropin-releasing hormone receptor (Homo sapiens) (UniProt P34981); assay: qHTS assay to identify small molecule antagonists of the thyrotropin-releasing hormone receptor (TRHR) signaling pathway (AID 1346877; active = well fitted inhibition curve with a large enough effect in the repeat runs, not every such curve was filed as active; also: series mostly up to about 51 µM)
Summary of the method: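 Antagonism is measured as suppression of the calcium response to 1 nM TRH in TRHR-HEK293 cells that have been dye-loaded for 2 h at 37 °C after overnight plating. Each compound is tested at 15 concentrations in triplicate.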

Measured: Potency

CSc1cnccn1
not listed: [18]
inactive: all other assays above

Cc1c(NC(=O)c2cccnc2)c(=O)n(-c2ccccc2)n1C
not listed: [5] | [12] | [15]
inactive: all other assays above

CC(=O)Nc1ccc(OC(=O)c2ccccc2OC(C)=O)cc1
not listed: [18]
inactive: all other assays above

CC12CCC(C1)C(C)(C)C2O (centres undefined)
inactive: all assays above

COC(=O)c1ccccc1C(=O)O
not listed: [6] | [7]
inactive: all other assays above

CC(=O)O[Si](C)(OC(C)=O)OC(C)=O
not listed: [1] | [3] | [12] | [18]
inactive: all other assays above

CC1CCc2c(N3CCC(O)CC3)c(F)cc3c(=O)c(C(=O)O)cn1c23 (centres undefined)
not listed: [5] | [11] | [15]
inactive: all other assays above

CC(C)(C)NC[C@H](O)COc1cccc2c1CCCC2=O
not listed: [2] | [3] | [6] | [7] | [12]
inactive: all other assays above

C=CC(=O)CCCCC
not listed: [1] | [6] | [12] | [18]
inactive: all other assays above

OCC(O)CN1CCN(c2ccccc2)CC1 (centres undefined)
not listed: [1] | [5] | [12]
inactive: all other assays above
